Source: PubChem BioAssay (Tox21)
Inconclusive results are not listed. Entries that show only a call come without a potency. Unmarked numbers belong to inactive results. Activity calls are given as the source filed them. Unless noted, calls come from the whole dose curve; as a rule, active = well fitted curve in the direction sought with a large enough effect in the repeat runs; inconclusive = weak or mixed curves; inactive = no such curve, though single readings can be large; an effect the other way counts as inactive or inconclusive.

Legend:
[1] = target: Aryl hydrocarbon receptor (Homo sapiens) (UniProt P35869); experiment: qHTS assay to identify small molecule that activate the aryl hydrocarbon receptor (AhR) signaling pathway (AID 743085); note: nearly all actives have a fitted effect of over 15% in size; note: potency is the fitted concentration of half-maximal effect;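 for activation: HG2L7.5c1 human HepG2 liver cells with stably integrated DRE-driven firefly reporter; series mostly up to about 70 µM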
Chain of Aryl hydrocarbon receptor (Homo sapiens) (P35869 whole entry, looked up): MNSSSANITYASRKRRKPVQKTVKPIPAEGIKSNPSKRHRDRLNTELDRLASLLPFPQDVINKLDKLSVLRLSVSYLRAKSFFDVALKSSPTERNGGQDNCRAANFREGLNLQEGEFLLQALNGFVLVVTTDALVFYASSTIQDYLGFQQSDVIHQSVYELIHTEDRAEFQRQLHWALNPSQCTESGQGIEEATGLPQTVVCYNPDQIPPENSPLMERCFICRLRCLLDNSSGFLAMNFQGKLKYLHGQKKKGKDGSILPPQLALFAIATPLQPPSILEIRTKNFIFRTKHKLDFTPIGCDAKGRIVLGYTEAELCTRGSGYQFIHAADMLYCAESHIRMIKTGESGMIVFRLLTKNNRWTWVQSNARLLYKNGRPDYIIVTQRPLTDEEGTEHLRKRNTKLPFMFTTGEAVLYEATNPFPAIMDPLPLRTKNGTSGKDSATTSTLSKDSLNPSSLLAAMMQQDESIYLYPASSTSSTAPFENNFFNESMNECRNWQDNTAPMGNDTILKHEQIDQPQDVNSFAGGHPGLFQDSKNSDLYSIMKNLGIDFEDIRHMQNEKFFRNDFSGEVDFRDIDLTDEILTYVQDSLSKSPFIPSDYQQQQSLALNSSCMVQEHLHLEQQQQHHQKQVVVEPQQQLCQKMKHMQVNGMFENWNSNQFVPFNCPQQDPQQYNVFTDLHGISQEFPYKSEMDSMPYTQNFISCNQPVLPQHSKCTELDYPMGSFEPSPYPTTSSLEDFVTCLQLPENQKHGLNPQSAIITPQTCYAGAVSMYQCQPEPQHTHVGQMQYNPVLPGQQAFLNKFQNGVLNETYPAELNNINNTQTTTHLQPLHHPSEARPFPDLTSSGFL
Method in brief: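 A multiplexed format paired cell viability (CellTiter-Fluor fluorescence) with AhR-dependent luciferase output (ONE-Glo luminescence) in the same wells of HepG2 DRE-luc cells after 24 h compound exposure at 37C.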

[2] = qHTS assay to identify small molecule that activate the aryl hydrocarbon receptor (AhR) signaling pathway - cell viability counter screen (AID 743086); note: nearly all actives have a fitted effect of over 45% in size; note: potency is the fitted concentration of half-maximal effect
Method in brief: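 HepG2-AhR-luc (HG2L7.5c1) cells, 4000/well, treated 24 h at 37 C with compound; viability measured as CellTiter-Fluor fluorescence after 30 min in the same wells as the luciferase read.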

[3] = qHTS assay to identify small molecule antagonists of the peroxisome proliferator-activated receptor gamma (PPARg) signaling pathway - cell viability counter screen (AID 743194); note: nearly all actives have a fitted effect of over 55% in size; note: potency is the fitted concentration of half-maximal effect
Method in brief: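 Cytotoxicity counter screen in PPARg-bla HEK293H cells, same wells as reporter assay. Compounds plus 50 nM rosiglitazone (final) for 17 h at 37 C, then viability read by CellTiter-Glo luminescence.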

[4] = qHTS assay for small molecule activators of the heat shock response signaling pathway - cell viability counter screen (AID 743209); note: nearly all actives have a fitted effect of over 50% in size; note: potency is the fitted concentration of half-maximal effect
Method in brief: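 HSE-bla HeLa cells plated overnight, then exposed to Tox21 compounds (23 nL in DMSO) for 5 h at 37 C. After the bla reporter read, CellTiter-Glo was added in the same wells and luminescence read after 30 min at room temperature.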

[5] = qHTS assay to identify small molecule agonists of the peroxisome proliferator-activated receptor delta (PPARd) signaling pathway - cell viability counter screen (AID 743211); note: nearly all actives have a fitted effect of over 55% in size; note: potency is the fitted concentration of half-maximal effect
Method in brief: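 Tox21 library compounds, delivered in DMSO, were incubated 17 h with PPARd-bla HEK293H cells; cytotoxicity was taken from CellTiter-Glo luminescence read 30 min after reagent addition.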

[6] = qHTS assay to identify small molecule antagonists of the peroxisome proliferator-activated receptor delta (PPARd) signaling pathway - cell viability counter screen (AID 743213); note: nearly all actives have a fitted effect of over 50% in size; note: potency is the fitted concentration of half-maximal effect
Method in brief: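 Viability counter-screen, qHTS format: PPARd-bla HEK293H, L165041 300 nM final, 17 h compound exposure at 37 C, CellTiter-Glo luminescence after 30 min RT.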

[7] = qHTS assay to identify small molecule agonists of the farnesoid-X-receptor (FXR) signaling pathway - cell viability counter screen (AID 743218); note: nearly all actives have a fitted effect of over 45% in size; note: potency is the fitted concentration of half-maximal effect
Method in brief: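 FXR-UAS-bla HEK 293T cells exposed to compounds for 16 h at 37C. Cytotoxicity read in the same wells by CellTiter-Glo luminescence after 30 min at room temperature, following the beta-lactamase FRET read.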

[8] = qHTS assay to identify small molecule antagonists of the farnesoid-X-receptor (FXR) signaling pathway - cell viability counter screen (AID 743221; active = well fitted cell-killing curve with a large enough effect in the repeat runs, not every such curve was filed as active; note: nearly all actives have a fitted effect of over 50% in size; note: potency is the fitted concentration of half-maximal effect)
Method in brief: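 Cytotoxicity is taken from ATP luminescence (CellTiter-Glo, 30 min, room temperature) in FXR-bla HEK 293T cells previously incubated 16 h at 37 C with compound and chenodeoxycholic acid at 50 uM final.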

[9] = target: Vitamin D3 receptor (Homo sapiens) (UniProt P11473); experiment: qHTS assay to identify small molecule antagonists of the vitamin D receptor (VDR) signaling pathway (AID 743223; active = well fitted inhibition curve with a large enough effect in the signal ratio in the repeat runs, not every such curve was filed as active; the % refers to the signal ratio)
Chain of Vitamin D3 receptor (Homo sapiens) (P11473 whole entry, looked up): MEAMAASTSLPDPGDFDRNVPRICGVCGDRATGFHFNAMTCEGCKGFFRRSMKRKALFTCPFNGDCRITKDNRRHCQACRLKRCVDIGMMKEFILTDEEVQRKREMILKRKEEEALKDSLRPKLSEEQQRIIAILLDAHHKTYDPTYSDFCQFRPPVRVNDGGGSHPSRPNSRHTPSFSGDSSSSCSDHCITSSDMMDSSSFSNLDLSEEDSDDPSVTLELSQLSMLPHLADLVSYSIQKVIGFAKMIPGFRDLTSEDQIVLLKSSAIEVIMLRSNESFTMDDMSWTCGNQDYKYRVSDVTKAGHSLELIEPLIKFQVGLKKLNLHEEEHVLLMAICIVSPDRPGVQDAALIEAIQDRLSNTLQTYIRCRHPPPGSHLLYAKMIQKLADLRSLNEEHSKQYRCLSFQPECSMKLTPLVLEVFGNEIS
Method in brief: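 Quantitative HTS in VDR-bla reporter cells stimulated with 1alpha,25-dihydroxyvitamin D3, 3 nM final. Compound exposure 16 h, 37C, 5% CO2. Read-out: beta-lactamase FRET substrate fluorescence, 2 h RT.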

[10] = qHTS assay to identify small molecule agonists of the vitamin D receptor (VDR) signaling pathway - cell viability counter screen (AID 743224); note: nearly all actives have a fitted effect of over 50% in size; note: potency is the fitted concentration of half-maximal effect
Method in brief: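 VDR-bla cells, 4 h after plating, exposed to compounds for 16 h at 37C; viability then read in the same wells as CellTiter-Glo luminescence after 30 min at room temperature, following the bla FRET read.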

[11] = qHTS assay for small molecule agonists of the antioxidant response element (ARE) signaling pathway (AID 743202; active = well fitted activation curve with a large enough effect in the signal ratio in the repeat runs, not every such curve was filed as active; the % refers to the signal ratio; note: potency is the fitted concentration of half-maximal effect)
Method in brief: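 ARE-bla HepG2 cells (beta-lactamase reporter under the antioxidant response element), plated 5 hours, then exposed to compounds 16 hours at 37 C. LiveBLAzer B/G FRET substrate added for 2 hours at room temperature; fluorescence intensity read.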

[12] = qHTS assay for small molecule activators of the heat shock response signaling pathway (AID 743210; active = well fitted activation curve with a large enough effect in the signal ratio in the repeat runs, with a control signal flat, not every such curve was filed as active; the % refers to the signal ratio; note: series mostly up to about 63 µM)
Method in brief: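 HSE-bla HeLa cells (beta-lactamase reporter under heat shock response elements), plated overnight, then exposed to compounds 5 h at 37 C; LiveBLAzer B/G FRET substrate added, 2.5 h at room temperature, fluorescence intensity read.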

[13] = target: Peroxisome proliferator-activated receptor delta (Homo sapiens) (UniProt Q03181); experiment: qHTS assay to identify small molecule agonists of the peroxisome proliferator-activated receptor delta (PPARd) signaling pathway (AID 743212; calls by dose curve)
Chain of Peroxisome proliferator-activated receptor delta (Homo sapiens) (Q03181 whole entry, looked up): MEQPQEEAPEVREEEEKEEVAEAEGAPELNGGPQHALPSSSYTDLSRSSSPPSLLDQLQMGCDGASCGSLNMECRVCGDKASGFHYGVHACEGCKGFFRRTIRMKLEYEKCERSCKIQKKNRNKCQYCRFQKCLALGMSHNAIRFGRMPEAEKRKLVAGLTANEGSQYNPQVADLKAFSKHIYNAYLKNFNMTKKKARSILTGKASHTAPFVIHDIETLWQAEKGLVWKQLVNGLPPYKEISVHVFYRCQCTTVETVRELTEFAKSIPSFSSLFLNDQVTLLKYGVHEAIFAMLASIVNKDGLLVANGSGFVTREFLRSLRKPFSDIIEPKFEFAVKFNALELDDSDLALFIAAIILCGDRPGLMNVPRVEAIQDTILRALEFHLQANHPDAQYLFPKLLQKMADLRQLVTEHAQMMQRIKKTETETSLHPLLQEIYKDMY
Method in brief: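 GeneBLAzer UAS-bla HEK293H cells carrying a PPARδ construct were exposed to compounds at 37 °C. Beta-lactamase activity was read by FRET fluorescence after 2 h at room temperature with LiveBLAzer B/G substrate.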

[14] = target: Peroxisome proliferator-activated receptor gamma (Homo sapiens) (UniProt P37231); experiment: qHTS assay to identify small molecule agonists of the peroxisome proliferator-activated receptor gamma (PPARg) signaling pathway (AID 743094; active = well fitted activation curve with a large enough effect in the signal ratio in the repeat runs, not every such curve was filed as active; the % refers to the signal ratio)
Chain of Peroxisome proliferator-activated receptor gamma (Homo sapiens) (P37231 whole entry, looked up): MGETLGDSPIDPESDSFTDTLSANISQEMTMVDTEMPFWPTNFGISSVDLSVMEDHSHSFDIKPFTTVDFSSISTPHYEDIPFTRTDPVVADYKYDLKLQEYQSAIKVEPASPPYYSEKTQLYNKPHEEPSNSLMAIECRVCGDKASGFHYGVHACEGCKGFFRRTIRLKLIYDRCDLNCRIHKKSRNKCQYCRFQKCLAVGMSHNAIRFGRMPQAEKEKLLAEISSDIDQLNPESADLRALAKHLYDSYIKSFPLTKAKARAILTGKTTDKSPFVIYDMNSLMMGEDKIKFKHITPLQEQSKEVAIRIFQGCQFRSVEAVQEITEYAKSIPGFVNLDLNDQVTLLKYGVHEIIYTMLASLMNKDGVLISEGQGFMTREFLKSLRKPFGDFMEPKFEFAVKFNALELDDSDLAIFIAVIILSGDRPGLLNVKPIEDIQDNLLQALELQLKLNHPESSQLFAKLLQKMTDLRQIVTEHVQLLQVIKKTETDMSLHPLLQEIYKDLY
Method in brief: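 GeneBLAzer PPARg UAS-bla HEK293H cells were plated, rested 5 h, then exposed to compounds for 17 h at 37C. Beta-lactamase activity was read by LiveBLAzer B/G FRET substrate fluorescence after 1 h at room temperature.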

[15] = target: Peroxisome proliferator-activated receptor gamma (Homo sapiens) (UniProt P37231); experiment: qHTS assay to identify small molecule antagonists of the peroxisome proliferator-activated receptor gamma (PPARg) signaling pathway (AID 743191; calls by dose curve; note: series mostly up to about 63 µM; nearly all actives have a fitted effect of over 30% in size)
Method in brief: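 GeneBLAzer PPARg UAS-bla HEK293H cells, 5 h post-plating, exposed to compounds 17 h at 37C. LiveBLAzer B/G FRET substrate added for 1 h at room temperature; beta-lactamase reporter read by fluorescence intensity.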

[16] = qHTS assay for small molecule agonists of the antioxidant response element (ARE) signaling pathway - cell viability counter screen (AID 743203; calls by dose curve; note: nearly all actives have a fitted effect of over 55% in size; note: potency is the fitted concentration of half-maximal effect)
Method in brief: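 ARE-bla HepG2 cells were plated, rested 5 h at 37C/5% CO2, then exposed to compounds in DMSO for 16 h. Viability was read as CellTiter-Glo luminescence after 30 min at room temperature, in the same wells as the ARE screen.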

[17] = target: Peroxisome proliferator-activated receptor delta (Homo sapiens) (UniProt Q03181); experiment: qHTS assay to identify small molecule antagonists of the peroxisome proliferator-activated receptor delta (PPARd) signaling pathway (AID 743215; active = well fitted inhibition curve with a large enough effect in the signal ratio in the repeat runs, not every such curve was filed as active; the % refers to the signal ratio;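 note: cells stimulated with agonist L165041 at 300 nM final during compound exposure; series mostly up to about 62 µM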)
Method in brief: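 PPARd-bla HEK293H cells (UAS-bla reporter) preincubated 5 h, then given compound plus 300 nM final L165041 agonist for 17 h at 37 C. Beta-lactamase activity read by LiveBLAzer B/G FRET substrate fluorescence after 2 h at room temperature.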

[18] = target: Bile acid receptor (Homo sapiens) (UniProt Q96RI1); experiment: qHTS assay to identify small molecule antagonists of the farnesoid-X-receptor (FXR) signaling pathway (AID 743217; active = well fitted inhibition curve with a large enough effect in the signal ratio in the repeat runs, not every such curve was filed as active; the % refers to the signal ratio; note: potency is the fitted concentration of half-maximal effect)
Chain of Bile acid receptor (Homo sapiens) (Q96RI1 whole entry, looked up): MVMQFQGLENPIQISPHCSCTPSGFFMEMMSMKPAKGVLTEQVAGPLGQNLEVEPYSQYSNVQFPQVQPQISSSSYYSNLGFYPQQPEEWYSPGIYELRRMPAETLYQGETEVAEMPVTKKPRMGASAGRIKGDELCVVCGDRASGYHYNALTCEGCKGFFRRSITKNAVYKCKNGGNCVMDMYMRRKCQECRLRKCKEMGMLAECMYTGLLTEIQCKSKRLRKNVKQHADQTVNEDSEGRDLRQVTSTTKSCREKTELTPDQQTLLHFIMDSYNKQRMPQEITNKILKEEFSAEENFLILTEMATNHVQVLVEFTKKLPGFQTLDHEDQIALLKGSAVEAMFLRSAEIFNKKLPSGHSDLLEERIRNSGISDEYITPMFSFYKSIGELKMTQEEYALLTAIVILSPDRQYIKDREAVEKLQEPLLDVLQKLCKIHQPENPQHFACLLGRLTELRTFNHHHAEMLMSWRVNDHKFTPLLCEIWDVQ
Method in brief: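 FXR-UAS-bla HEK 293T cells (beta-lactamase reporter) given compound plus chenodeoxycholic acid (50 uM final), 16 h at 37C. LiveBLAzer B/G FRET substrate added for 2 h at room temperature; fluorescence read.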

[19] = target: Bile acid receptor (Homo sapiens) (UniProt Q96RI1); experiment: qHTS assay to identify small molecule agonists of the farnesoid-X-receptor (FXR) signaling pathway (AID 743220; active = well fitted activation curve with a large enough effect in the signal ratio in the repeat runs, not every such curve was filed as active; the % refers to the signal ratio)
Method in brief: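 Beta-lactamase reporter under UAS control in GeneBLAzer FXR HEK 293T cells (5000/well) measured with LiveBLAzer FRET substrate after 2 h at room temperature. Compound exposure lasted 16 h at 37C.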

[20] = target: Vitamin D3 receptor (Homo sapiens) (UniProt P11473); experiment: qHTS assay to identify small molecule agonists of the vitamin D receptor (VDR) signaling pathway (AID 743222; calls by dose curve)
Method in brief: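 VDR-bla cells plated 4 h at 37 C, then exposed to compounds for 16 h at 37 C. Beta-lactamase reporter activity measured by fluorescence after 2 h room-temperature loading with LiveBLAzer B/G FRET substrate.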

For `CCCCc1ncc(/C=C(\Cc2cccs2)C(=O)O)n1Cc1ccc(C(=O)O)cc1`, the Potency [1] was “inactive”, the Potency [2] was “inactive” and the Potency [3] was “inactive”. The Potency [4] was “inactive”, the Potency [5] was “inactive” and the Potency [6] was “inactive”. For the same compound, the Potency [7] was “inactive”, the Potency [8] was “inactive” and the outcome [9] was “inactive”. For the same compound, the Potency [10] was “inactive”.
In the case of `CC/C=C\CCOC(=O)CC`, the Potency [1] was “inactive”, the Potency [2] was “inactive” and the Potency [3] was “inactive”. For the same compound, the Potency [11] was “inactive”, the Potency [12] was “inactive” and the Potency [5] was “inactive”. The Potency [13] was “inactive”, the Potency [8] was “inactive” and the Potency [10] was “inactive”.
With `CN1C[C@H]2c3ccccc3Oc3ccc(Cl)cc3[C@@H]2C1` the Potency [1] was 13.3 µM (active), the Potency [14] was “inactive” and the Potency [15] was “inactive”. For the same compound, the Potency [16] was “inactive”, the Potency [4] was “inactive” and the Potency [13] was “inactive”. The Potency [17] was “inactive”, the Potency [18] was “inactive” and the Potency [7] was “inactive”. For the same compound, the Potency [19] was “inactive”, the Potency [8] was “inactive” and the Potency [20] was “inactive”. For the same compound, the outcome [9] was “inactive” and the Potency [10] was “inactive”.
For `CCCCCCCCCCCCCCCCCCOS(=O)(=O)O`, the Potency [1] was “inactive”, the Potency [2] was “inactive” and the Potency [16] was 61.1 µM (active). The Potency [5] was 49 µM (active), the Potency [6] was 54.9 µM (active) and the Potency [7] was 34.7 µM (active). For the same compound, the Potency [20] was “inactive”, the outcome [9] was “inactive” and the Potency [10] was 54.9 µM (active).
With `Cc1cccc(Nc2ccccc2)c1` the Potency [1] was “inactive”, the Potency [2] was “inactive” and the Potency [11] was “inactive”. For the same compound, the Potency [16] was “inactive”, the Potency [12] was “inactive” and the Potency [5] was “inactive”. The Potency [6] was “inactive”, the Potency [18] was “inactive” and the Potency [7] was “inactive”. The Potency [20] was “inactive”, the outcome [9] was “inactive” and the Potency [10] was “inactive”.
For `C=C1C(=C/C=C2\CCC[C@]3(C)[C@@H]([C@H](C)/C=C/[C@@H](O)C4CC4)CC[C@@H]23)C[C@@H](O)C[C@@H]1O`, the Potency [1] was “inactive”, the Potency [2] was “inactive” and the Potency [3] was 26.6 µM (active). For the same compound, the Potency [11] was 2.66 µM (active), the Potency [18] was 29.8 µM (active) and the Potency [10] was “inactive”.
With `c1ccc(C(O[C@H]2CCCN(CCc3ccc4c(c3)OCO4)C2)c2ccccc2)cc1` the Potency [1] was 26.6 µM (active), the Potency [2] was “inactive” and the Potency [3] was “inactive”. For the same compound, the Potency [4] was “inactive”, the Potency [13] was “inactive” and the Potency [17] was “inactive”. For the same compound, the Potency [7] was “inactive”, the Potency [8] was “inactive” and the Potency [10] was “inactive”.
In the case of `C=CC(=O)OCCOc1ccccc1`, the Potency [1] was “inactive”, the Potency [2] was “inactive” and the Potency [3] was “inactive”. For the same compound, the Potency [11] was “inactive”, the Potency [16] was “inactive” and the Potency [4] was 19.5 µM (active). The Potency [5] was “inactive”, the Potency [8] was “inactive” and the Potency [20] was “inactive”. The outcome [9] was “inactive” and the Potency [10] was “inactive”.
With `CNCCCN1c2ccccc2CCc2ccccc21` the Potency [1] was “inactive”, the Potency [2] was “inactive” and the Potency [3] was “inactive”. For the same compound, the Potency [16] was 29.8 µM (active), the Potency [4] was “inactive” and the Potency [6] was 9.44 µM (active). The Potency [7] was 18.8 µM (active), the Potency [19] was “inactive” and the Potency [10] was 15 µM (active).
For `CC(C)C[C@H]1C(=O)N2CCC[C@H]2[C@]2(O)O[C@](NC(=O)[C@@H]3C=C4c5cccc6[nH]c(Br)c(c56)C[C@H]4N(C)C3)(C(C)C)C(=O)N12`, the Potency [1] was “inactive”, the Potency [2] was 26.6 µM (active) and the Potency [3] was “inactive”. For the same compound, the Potency [11] was 4.13 µM (active), the Potency [16] was “inactive” and the Potency [4] was “inactive”. For the same compound, the Potency [7] was “inactive”, the Potency [8] was “inactive” and the Potency [20] was “inactive”. For the same compound, the outcome [9] was “inactive” and the Potency [10] was “inactive”.
In the case of `Cc1cccc(C)c1OCC(=O)N[C@@H](Cc1ccccc1)[C@@H](O)C[C@H](Cc1ccccc1)NC(=O)[C@H](C(C)C)N1CCCNC1=O`, the Potency [1] was “inactive”, the Potency [2] was 23.7 µM (active) and the Potency [11] was 29.8 µM (active). The Potency [4] was “inactive”, the Potency [6] was “inactive” and the Potency [17] was “inactive”. The Potency [8] was 23.7 µM (active), the Potency [20] was “inactive” and the outcome [9] was “inactive”. The Potency [10] was “inactive”.
